Measurements: the supplement of paper PMC6555819

Assays:
Test in all cases: PBM binding z-score (relative to random genomic background probes); higher = stronger binding; sequences stand for … in GC…GCGATTGACAGCGTAGAATGAAGG
[1] = test system: FXR:RXRa (NR concentration 270 nM, RXRa partner concentration 90 nM)
Method in brief: (§1)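 Binding z-scores were set against random background probes. The data came from custom Agilent 4×180K protein-binding microarrays carrying double-stranded probes with 34-nt variable regions, incubated 1 h with ligand-free nuclear receptor dimers. Partner-specific antibodies detected binding, and scanned fluorescence was regression-normalized.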

[2] = test system: LXRa:RXRa (NR concentration 270 nM, RXRa partner concentration 90 nM)
Method in brief: as §1

[3] = test system: LXRa homodimer (NR concentration 270 nM)
Method in brief: as §1

[4] = test system: LXRb:RXRa (NR concentration 270 nM, RXRa partner concentration 90 nM)
Method in brief: as §1

[5] = test system: LXRb homodimer (NR concentration 270 nM)
Method in brief: as §1

[6] = test system: PPARa:RXRa (NR concentration 270 nM, RXRa partner concentration 90 nM)
Method in brief: as §1

[7] = test system: PPARg:RXRa (NR concentration 180 nM, RXRa partner concentration 90 nM)
Method in brief: as §1

[8] = test system: PPARg:RXRa 270nM:90nM, anti-RXR (NR concentration 270 nM, RXRa partner concentration 90 nM)
Method in brief: as §1

[9] = test system: PPARg:RXRa 30nM:10nM, anti-RXR (NR concentration 30 nM, RXRa partner concentration 10 nM)
Method in brief: as §1

[10] = test system: PPARg:RXRa 90nM:30nM, anti-RXR (NR concentration 90 nM, RXRa partner concentration 30 nM)
Method in brief: as §1

[11] = test system: PPARg:RXRa DBDmut IVT, anti-RXR (DBD mutation: RXRa K156A/R161A, NR concentration 270 nM, RXRa partner concentration 90 nM)
Method in brief: as §1

[12] = test system: PPARg:RXRa IVT, anti-PPARg (NR concentration 270 nM, RXRa partner concentration 90 nM)
Method in brief: as §1

[13] = test system: PPARg DBDmut:RXRa IVT, anti-PPARg (DBD mutation: PPARg1 K132A/R137A, NR concentration 270 nM, RXRa partner concentration 90 nM)
Method in brief: as §1

[14] = test system: PPARg DBDmut IVT, anti-PPARg (DBD mutation: PPARg1 K132A/R137A, NR concentration 270 nM)
Method in brief: as §1

[15] = test system: PPARg homodimer (NR concentration 180 nM)
Method in brief: as §1

[16] = test system: PXR:RXRa (NR concentration 270 nM, RXRa partner concentration 90 nM)
Method in brief: as §1

[17] = test system: PXR homodimer (NR concentration 270 nM)
Method in brief: as §1

[18] = test system: RARa:RXR (NR concentration 270 nM, RXRa partner concentration 90 nM)
Method in brief: as §1

[19] = test system: RARa homodimer (NR concentration 270 nM)
Method in brief: as §1

[20] = test system: RARb:RXRa (NR concentration 270 nM, RXRa partner concentration 90 nM)
Method in brief: as §1

Row | Sequence | PBM binding z-score [1] | PBM binding z-score [2] | PBM binding z-score [3] | PBM binding z-score [4] | PBM binding z-score [5] | PBM binding z-score [6] | PBM binding z-score [7] | PBM binding z-score [8] | PBM binding z-score [9] | PBM binding z-score [10] | PBM binding z-score [11] | PBM binding z-score [12] | PBM binding z-score [13] | PBM binding z-score [14] | PBM binding z-score [15] | PBM binding z-score [16] | PBM binding z-score [17] | PBM binding z-score [18] | PBM binding z-score [19] | PBM binding z-score [20]
1 | GCTAGGAGGCCATTTGGGTCACTCAATGACGGGC | 0.677 | 0.0368 | -0.495 | 0.118 | -0.985 | 1.73 | 0.825 | 0.402 | -0.518 | 0.187 | 1.91 | 2.38 | -0.861 | -0.88 | 0.287 | 1.21 | 1.1 | 1.04 | -0.719 | 1.95
2 | ATACCAAGGTGGTCGTGAGGTCGTTGATACTAAC | 1.49 | 0.821 | 0.382 | 1.05 | -0.378 | 1.21 | 0.268 | 0.0614 | -0.274 | -0.258 | -0.434 | 0.335 | 0.113 | 0.0753 | 0.722 | 2.61 | 1.69 | 1.99 | 0.748 | 1.08
3 | CGTCCAAGGTCAAGGTCCGTGAAAGAGACTCGAA | 7.33 | 5.22 | 0.155 | 3.84 | 0.0848 | 5.79 | 5.02 | 5.3 | 1.9 | 3.92 | 3.62 | 3.88 | 0.152 | -0.702 | 2.49 | 3.69 | 0.711 | 4.47 | 0.5 | 5.29
4 | CCTTACGTGTCACTCCAGGTTATAGCATCGGAGT | 1.96 | 5.55 | 2.04 | 1.89 | 1.05 | 0.862 | 0.466 | 0.288 | -0.302 | -0.0102 | 1.84 | 1.44 | 0.74 | 0.788 | 1.64 | 1.44 | 0.593 | 0.864 | 1.76 | 1.16
5 | CCTAGCAGGCCCGGGTCACTCAAGCATTTCGCTT | 1.18 | 1.11 | -0.362 | 1.25 | -0.958 | 2.17 | -0.225 | 0.755 | -0.825 | 0.0676 | -0.956 | -0.289 | -1.26 | -1.82 | 0.788 | 1.78 | -0.484 | 2.49 | -0.473 | 1.63
6 | GCTGCTAGGTCAACAGATGGTCAGCTAAAGCTCG | 3.13 | 2.22 | -0.297 | 1.37 | -0.198 | 2.99 | 2.43 | 2.5 | 0.277 | 1.86 | 4.44 | 3.68 | -0.0685 | -0.727 | 1.6 | 1.22 | -0.762 | 2.23 | -0.595 | 3.97
7 | CGTCCAAGGTCAATGCTAGGTCAGTGAGAGCATT | 6.44 | 5.68 | 2.93 | 4.16 | 0.966 | 5.13 | 4.1 | 4.72 | 2.14 | 3.48 | 3.49 | 4.04 | 0.572 | -0.0566 | 6.21 | 5.05 | 2.93 | 6.05 | 1.51 | 5.23
8 | CCAGACAGGTGAGAAGGTAAATCAGCCTCGATTA | 0.109 | 0.108 | -0.129 | 0.141 | -0.154 | 0.484 | 0.39 | 0.456 | 0.0319 | 0.15 | 0.792 | 0.856 | -0.421 | -0.384 | 0.684 | 0.0672 | -0.0292 | 0.359 | -0.00331 | 0.508
